The whole screen tested about 220,000 compounds, of which about 930 (0.42%) were called active. Cut-off read from the data, not from the text of the source: active = inhibition above about 50%; inactive = the rest. The list comes from a sample in which actives are over-represented; it also holds similar structures and randomly drawn compounds.
The molecules below were run against Glycoprotein 42 (Epstein-Barr virus (strain AG876)) (UniProt Q1HVG2) (assay: Epstein-Barr virus gp42 inhibitors, primary screen, biochemical, uHTS, fluorescence polarization (AID 1085)). Settings: Fluorescence polarization binding assay, mP read-out; hits give high values; tested at 21.74 µM.
Sequence of Glycoprotein 42 (Epstein-Barr virus (strain AG876)) (Q1HVG2 whole entry, looked up): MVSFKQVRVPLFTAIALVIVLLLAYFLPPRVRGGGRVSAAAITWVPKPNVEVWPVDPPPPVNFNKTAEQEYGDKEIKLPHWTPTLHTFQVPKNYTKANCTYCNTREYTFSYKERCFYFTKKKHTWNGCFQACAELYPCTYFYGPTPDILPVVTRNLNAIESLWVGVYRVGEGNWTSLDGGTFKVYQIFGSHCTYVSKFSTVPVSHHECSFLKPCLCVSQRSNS

inhibition, inactive:
Cc1c(C(=O)Nc2cccc(Cl)c2)cn2c(nc3ccccc32)c1C#N -23.4%
Cc1cs/c(=N\N=C\c2ccc(O)cc2)n1Cc1ccco1 8.07%
O=c1c2cc3c(=O)n(CC4CCCO4)c(=O)c3cc2c(=O)n1CC1CCCO1 (centres undefined) -9.61%
Cc1c(C(=O)N2CCCc3ccccc32)sc2nc(-c3ccccc3)cn12 -4.31%
Cc1cc(-c2nc(C)c(-c3nnc(SCC(=O)Nc4ccccc4)n3C)s2)no1 -5.93%
CN1CCN(CCCCOc2ccccc2-c2ccccc2)CC1 -24.1%
CSCC[C@H](NC(=O)NC1CCCC1)C(=O)O -16.3%
CCOC(=O)c1ccc[n+](CC(=O)Nc2ccccc2OC(F)F)c1 -15.4%
COc1ccc(C2=CC(c3cccc(OC)c3)n3nnnc3N2)cc1 (centres undefined) -13.3%
Cc1ccc(C(=O)COC(=O)CCCC(=O)NC2CCCCC2)cc1[N+](=O)[O-] 4.86%
Cc1cccc(N=Nc2c(C)[nH]n(-c3ccccc3)c2=O)c1 4.36%
COc1ccc(C2CC(c3ccc(C)cc3)Nc3nc(N)nn32)cc1 (centres undefined) -6.12%
N#C/C(=C(/O)Cc1cccc2ccccc12)c1nc2ccccc2s1 4%
CCN(c1ccc(NC(=O)COC(=O)CCc2nc3ccccc3n2-c2ccccc2)cc1)C(C)C -13%
O=S(=O)(Cc1cc(Sc2ccccc2)nc(-c2ccccc2)n1)c1ccccc1 3.74%
CC(=O)NNC1=Nc2ccccc2N(C)C(C)C1 (centres undefined) -1.65%
Cc1cccc(NC(=O)c2sc3nc4c(c(-c5ccco5)c3c2N)CCC4)c1 -22.7%
O=C(Oc1c(-c2ccco2)oc2ccccc2c1=O)c1cccnc1 -4.14%
CCN(CC)S(=O)(=O)c1ccc(N2CCOCC2)c(NC(=O)C2COc3ccccc3O2)c1 (centres undefined) -2.58%
COc1ccc(NC(=O)Nc2ccc3nsnc3c2)cc1 -9.53%
CCOc1ccc2nc(NCCNS(=O)(=O)c3ccccc3)c(C#N)cc2c1 -8.9%
Cc1nn(-c2cc(Cl)ccc2N)c(=O)c2ccccc12 -22.9%
COc1cc(/C=C(\C#N)c2nc3c(s2)CC(C)CC3)ccc1O (centres undefined) -29.5%
CCOC(=O)c1sc(=S)n(-c2cccc(OC)c2)c1N -17.2%
O=C(C1=C(O)C(=O)N(Cc2ccccc2)C1c1ccco1)c1ccco1 (centres undefined) -8.71%
c1ccc(-c2oc3ncnc(N4CCOCC4)c3c2-c2ccccc2)cc1 0.89%
C[C@@H](NC(=O)OC(C)(C)C)c1nnc(S(=O)(=O)Cc2ccccc2)o1 0.97%
Cc1cccc(OCCNC(=S)NC(=O)c2cccnc2)c1 -11%
COC(=O)CSc1nccc(-c2cccs2)n1 -13.3%
O=S(=O)(c1ccc(F)cc1)N1CCN(C(=S)NC2CCCC2)CC1 -9.24%
CSc1cc(C)[nH]c(=O)n1 6.61%
O=C(Nc1ccc2c(c1)OCCO2)c1ccoc1 -10.9%
O=C(N/N=C/c1ccc([N+](=O)[O-])cc1)c1c[nH]c2ccccc12 -12.7%
COc1ccc(Cc2n[nH]c(=S)n2NC(=O)Nc2ccc(C)cc2)cc1 -9.72%
COc1ccc(/C(O)=C2/C(=O)C(=O)N(CC3CCCO3)C2c2ccc(OC)c(OC)c2)cc1 (centres undefined) -16.4%
Cc1ccc(-c2cnc(NC(=O)CCC(=O)N(C)Cc3ccccc3)n2C)cc1 4.29%
COC(=O)CCCC1=CC2=CC(=O)C(C)(OC(=O)c3cccs3)C(=O)C2=CN1CC(C)C (centres undefined) 2.99%
Cc1cc(C)n2nc(C(=O)N3CCN(Cc4ccc5c(c4)OCO5)CC3)nc2n1 -5.29%
O=C(Nc1cn(-c2ccccc2)nc1-c1ccccc1)c1ccccc1 -10.3%
CCCCCCCCc1c(O)nc(-n2[nH]c(C)c(CCO)c2=O)[nH]c1=O -21.7%
CN(c1ccccc1)S(=O)(=O)c1cccc(NC(=O)Cc2c(F)cccc2Cl)c1 13.1%
Cc1cc(F)ccc1S(=O)(=O)Nc1ncnc2scc(-c3ccc(F)cc3)c12 9.65%
O=C(NCc1ccc2c(c1)OCO2)c1ccc2c(c1)C(=O)N(CC1CCCO1)C2=O (centres undefined) -19.8%
O=C(COC(=O)CNS(=O)(=O)c1ccccc1)NC12CC3CC(CC(C3)C1)C2 -4.36%
Cc1cnc(C(=O)OCC(=O)NCCCc2ccccc2)cn1 -8.79%
O=C(Nc1nnc(Cc2ccc(Cl)cc2)s1)c1cccnc1 -5.07%
O=C(Nc1ccc2sc3ccccc3c(=O)c2c1)c1ccccc1Cl -5.22%
CCOC(=O)C1=C(N)N(c2ccc(C)cc2)C2=C(C(=O)CCC2)C1c1cccs1 (centres undefined) -16.1%
COC(=O)Cc1nc2ccccc2[nH]1 -12.7%
CCOC(=O)C(C)n1nc(-c2ccccc2)c2ccccc2c1=O (centres undefined) -6.93%

inhibition, active:
CCOc1cc(/C=C(\C#N)c2nc(-c3cccs3)c(NC(C)=O)s2)ccc1O 93.2%
CCN1CC=C2C(C#N)=C(N)C(C#N)(C#N)[C@H](c3ccoc3)[C@H]2C1 56.6%
Cc1ccc(S(=O)(=O)C(C#N)c2nc3ccccc3nc2N2CCCC2)cc1C (centres undefined) 69.2%
COc1ncnc2c1N=C1CC(C)(C)CC(N)=C1S2 81.4%
COCCNC(=O)Nc1ccc2nc(-c3ccco3)c(-c3ccco3)nc2c1 52.7%
Brc1ccc(C2=CC(c3ccco3)n3ncnc3N2)cc1 (centres undefined) 105%
O=C(O)COc1ccc(-c2nccc(-c3cccs3)n2)cc1 50.4%
Cc1cc2nc3c(=O)n(Cc4ccccc4)c(=O)[nH]c3nc2cc1N 135%
Cc1cccn2c(=O)c(/C=C3\SC(=S)N(CC(C)C)C3=O)c(NCCCOC(C)C)nc12 137%

— PubChem BioAssay AID1085 (Emory University Molecular Libraries Screening Center, 2008)
